Active and inactive are the calls of the source.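 The calls were made as follows: active = z-score of at least 1.8 in each of two replicates, scored against plate mean and spread of sample wells; inactive = the rest.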
experiment: viability rescue of complex I mutant cybrids, primary screen, cell-based, galactose medium, ATP luminescence (AID 1645843); conditions: complex I mutant cybrid cells, 72 h, active compounds read high;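 also: positive z means more ATP and so rescue of galactose-driven cybrid death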

| Compound | z-score |
| --- | --- |
| COc1cc(N2CCCC(c3nc(C(C)C)no3)C2)nc(N)n1 (stereo not given) | 0.815 (inactive) |
| CN(C)Cc1cn(CC2CCN(C(=O)CC3CCCCCC3)CC2)nn1 | -0.47 (inactive) |
| Cc1ccc(C(=O)N2CCNC(=O)C2Cc2ccccc2)cc1F (stereo not given) | -0.505 (inactive) |
| CC1(C)CCN(C(=O)c2cc(-c3cnc(C4CC4)nc3)nc3ccc(F)cc23)C1 | -0.54 (inactive) |
| CC(C)c1cc(C(=O)N2CCCC(c3ccccc3)C2)on1 (stereo not given) | -0.55 (inactive) |
| Cc1cc(N2CCCC(Cn3cc(CN)nn3)C2)nc(-c2ccccc2O)n1 (stereo not given) | -0.9 (inactive) |
| CCCCc1cn(C2CCN(C3Cc4ccccc4C3)CC2)nn1 | -0.33 (inactive) |
| CC(O)Cc1cn(CC2CCN(C(=O)C3CCCCCC3)CC2)nn1 (stereo not given) | -0.51 (inactive) |
| CC(CCN1CCC(n2cc(CO)nn2)CC1)CC(C)(C)C (stereo not given) | -0.48 (inactive) |
| Cc1ccc(CCC(=O)N(C)Cc2cnn(C(C)C)c2)cc1C | -0.565 (inactive) |
| Fc1cccc(-c2ccc(N3CCC(NC4CCNCC4)CC3)cc2)c1 | -1.3 (inactive) |
| COc1cccc(CN2CCN(c3ccc4cccc(OC)c4n3)CC2)c1 | -0.86 (inactive) |
| O=C1NCCN(C(=O)c2ccc(Cl)cc2)C1Cc1ccccc1 (stereo not given) | 0.59 (inactive) |
| CC(C)CCC(=O)N1CCCCC1CCc1ccc(O)cc1 (stereo not given) | -0.375 (inactive) |
| Cc1nn(C)c(C)c1-c1ccnc(N(C)Cc2cnn(C(C)C)c2)n1 | 0.67 (inactive) |
| CC(C)Oc1cccc(C(=O)N2CCC(n3cc(C(C)(C)O)nn3)CC2)c1 | -0.52 (inactive) |
| Cc1cccc2c(C(=O)N(C)C(C)C)cc(-c3cnc(C(C)(C)C)nc3)nc12 | 2.35 (active) |
| Cc1cc(N2CCC(Cn3cc(CN)nn3)CC2)nc(-c2ccccc2O)n1 | -1.23 (inactive) |
| CC(C)c1cc(C(=O)N2CCCC(c3ccc(Cl)cc3)C2)on1 (stereo not given) | 0.165 (inactive) |
| CCc1nc(C)ccc1OCC(=O)N1CCc2[nH]nc(C3CCC3)c2C1 | -0.6 (inactive) |

| Compound | z-score |
| --- | --- |
| COc1nc2c(cc1C(=O)N1CCOc3ccccc31)CCC2 | 0.225 (inactive) |
| COCCN(C)Cc1ccc(-c2nc(C)c(C)c(=O)[nH]2)cc1 | -0.545 (inactive) |
| O=c1c2cccc(C(F)(F)F)c2ncn1Cc1ccc(Cl)s1 | -0.515 (inactive) |
| CNCc1cn(C2CCN(CCC(C)CC(C)(C)C)CC2)nn1 (stereo not given) | -0.49 (inactive) |
| CC(C)CN(C)Cc1cn(C2CCN(C3CCCCCC3)CC2)nn1 | -0.485 (inactive) |
| O=C(c1cc(-c2cncnc2)nc2cc(F)ccc12)N1CCCC1Cc1cccnc1 (stereo not given) | 0.765 (inactive) |
| Cc1cccc2c(C(=O)N(C)C(C)C)cc(-c3cnn(C(C)C)c3)nc12 | 2.17 (active) |
| CCOC(=O)c1ccc(N2CCN(CC(C)C)C(=O)C2C)nc1 (stereo not given) | -0.53 (inactive) |
| Cc1ccc(C)c(-c2c(C)sc3ncn(C4CCN(C)C4=O)c(=O)c23)c1 (stereo not given) | 0.12 (inactive) |
| CCN(Cc1ccncc1)C(=O)c1cc(-c2cnc(C)nc2)nc2c(C)cccc12 | -0.835 (inactive) |
| CCC1(CC)CC1C(=O)N1CCC(n2cc(C3CC3)nn2)CC1 (stereo not given) | -0.51 (inactive) |
| CCCCc1cn(C2CCN(C(=O)C3CCCO3)CC2)nn1 (stereo not given) | -0.535 (inactive) |
| OC[C@H](Cc1ccccc1)NC1CCCCCC1 | -0.555 (inactive) |
| O=C(CN1CCOC1=O)NCCc1cccc(F)c1 | -0.505 (inactive) |
| Cc1cc(NC(=O)Cn2ccc(-c3ccncc3)n2)n(-c2ccccn2)n1 | 0.42 (inactive) |
| CC(C)(O)c1cn(C2CCN(C(=O)CCC(=O)N3CCCCCC3)CC2)nn1 | -0.545 (inactive) |
| CC(C)(C)c1cn(CC2CCCN(C(=O)c3cn4cccnc4n3)C2)nn1 (stereo not given) | 0.425 (inactive) |
| Cc1nsc(NC(=O)N2CCCN(c3ccccc3)CC2)n1 | -0.19 (inactive) |
| O=C(Nc1cccc(-c2cncnc2)c1)c1ccc2c(c1)OCO2 | -0.62 (inactive) |
| COc1ccc(F)cc1-c1ccc2ccccc2n1 | -0.15 (inactive) |

From PubChem BioAssay
